# Values joined by “and” are separate entries in the source; they are usually repeats but may differ in a detail not shown here. Equal entries are not always repeated. Records with an inconclusive call do not appear. Entries that show only a call come without a potency. Active and inactive are the calls of the source. Unless noted, the call rests on the fitted dose curve; in most records, active means well fitted curve in the direction sought with a large enough effect; inconclusive means small, poorly fitted or top-dose-only effect, or another doubt; inactive means no such curve, though single readings can be large; an effect the other way counts as inactive or inconclusive.
# How the values were obtained:
# [1] = Cell Viability - N2a (AID 540); conditions: N2a mouse neuroblastoma cell viability; activity change, negative = cytotoxicity: at 92.2 µM (top of the series); further: nearly all actives have a fitted effect of over 45% in size
# Procedure, shortened: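 Mouse neuroblastoma N2a cells (1500/well) were preincubated 5 hr at 37 °C, then exposed to compounds for 40 hr at 37 °C in complete medium. Viability was read as intracellular ATP by CellTiter-Glo luminescence; AC50 from Hill fits.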
# [2] = biological target: Cytochrome P450 3A4 (Homo sapiens) (UniProt P08684); assay: qHTS Assay for Inhibitors and Substrates of Cytochrome P450 3A4 (AID 884); further: nearly all actives have a fitted effect of over 50% in size
# Cytochrome P450 3A4 (Homo sapiens), sequence (P08684 whole entry, looked up): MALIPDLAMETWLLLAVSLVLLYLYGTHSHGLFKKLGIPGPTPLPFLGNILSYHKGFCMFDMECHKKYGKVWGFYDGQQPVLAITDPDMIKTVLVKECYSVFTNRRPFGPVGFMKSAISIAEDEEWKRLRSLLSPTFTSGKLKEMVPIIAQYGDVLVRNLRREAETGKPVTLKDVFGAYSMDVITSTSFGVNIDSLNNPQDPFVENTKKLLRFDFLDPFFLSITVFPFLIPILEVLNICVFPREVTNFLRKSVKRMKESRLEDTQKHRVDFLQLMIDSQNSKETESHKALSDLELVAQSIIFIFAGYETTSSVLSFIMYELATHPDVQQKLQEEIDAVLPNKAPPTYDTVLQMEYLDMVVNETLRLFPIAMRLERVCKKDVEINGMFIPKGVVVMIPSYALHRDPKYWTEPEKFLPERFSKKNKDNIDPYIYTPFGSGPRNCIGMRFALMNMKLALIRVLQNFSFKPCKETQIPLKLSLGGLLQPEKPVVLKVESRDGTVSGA
# Procedure, shortened: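 20 nM human CYP3A4 with 25 uM Luciferin-PPXE (at KM) in 200 mM KPO4, preincubated 10 min with compound; NADPH regeneration started a 60 min RT reaction. Luciferin detected by luminescence, normalized to 57 uM ketoconazole as full inhibition.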
# [3] = biological target: Voltage-gated inwardly rectifying potassium channel KCNH2 (Homo sapiens) (UniProt Q12809); assay: qHTS Assay for Small Molecule Inhibitors of the Human hERG Channel Activity (AID 588834);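 further: top concentration of the series differs between compounds; lower thallium flux fluorescence means stronger hERG block; nearly all actives have a fitted effect of over 50% in size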
# Voltage-gated inwardly rectifying potassium channel KCNH2 (Homo sapiens), sequence (Q12809 whole entry, looked up): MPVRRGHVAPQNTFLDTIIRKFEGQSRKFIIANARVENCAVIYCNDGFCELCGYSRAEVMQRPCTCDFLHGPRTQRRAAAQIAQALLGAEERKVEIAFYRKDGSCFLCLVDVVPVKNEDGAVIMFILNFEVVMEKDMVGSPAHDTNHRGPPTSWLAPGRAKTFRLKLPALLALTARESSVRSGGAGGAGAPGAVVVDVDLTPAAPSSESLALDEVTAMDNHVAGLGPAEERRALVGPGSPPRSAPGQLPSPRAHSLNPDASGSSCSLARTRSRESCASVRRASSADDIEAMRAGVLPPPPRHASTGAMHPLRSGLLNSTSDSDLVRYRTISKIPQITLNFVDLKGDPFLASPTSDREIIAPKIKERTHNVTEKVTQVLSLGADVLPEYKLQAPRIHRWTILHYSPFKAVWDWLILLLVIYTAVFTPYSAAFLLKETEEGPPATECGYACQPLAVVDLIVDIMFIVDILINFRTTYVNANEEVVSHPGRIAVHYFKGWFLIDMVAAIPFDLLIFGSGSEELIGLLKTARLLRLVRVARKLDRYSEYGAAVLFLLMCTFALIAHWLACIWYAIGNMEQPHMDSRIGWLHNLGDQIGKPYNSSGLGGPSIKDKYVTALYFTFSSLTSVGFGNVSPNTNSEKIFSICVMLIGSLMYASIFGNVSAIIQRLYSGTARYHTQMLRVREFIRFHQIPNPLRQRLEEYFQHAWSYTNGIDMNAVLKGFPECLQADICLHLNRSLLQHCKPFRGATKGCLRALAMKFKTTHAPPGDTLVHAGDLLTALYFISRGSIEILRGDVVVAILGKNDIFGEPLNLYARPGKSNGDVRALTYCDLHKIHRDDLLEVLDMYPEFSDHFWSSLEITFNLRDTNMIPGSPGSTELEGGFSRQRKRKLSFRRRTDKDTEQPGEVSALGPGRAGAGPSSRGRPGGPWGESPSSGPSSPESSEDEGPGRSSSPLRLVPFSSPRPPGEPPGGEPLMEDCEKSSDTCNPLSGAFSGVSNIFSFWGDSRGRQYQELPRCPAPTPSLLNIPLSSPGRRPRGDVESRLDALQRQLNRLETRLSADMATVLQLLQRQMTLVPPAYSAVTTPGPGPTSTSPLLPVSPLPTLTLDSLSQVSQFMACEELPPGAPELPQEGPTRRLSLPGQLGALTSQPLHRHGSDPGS
# Procedure, shortened: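 hERG-BacMam U2OS, 2000 cells/well; 0.7X FluxOR loading 1 hr RT dark; cpd ~10 min 37 °C; stim buffer; FDSS fluorescence 2 min @ 1 s; AC50 Hill fit.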
# [4] = qHTS assay for small molecule agonists of the antioxidant response element (ARE) signaling pathway (AID 651741; active means well fitted activation curve with a large enough effect in the signal ratio; the % refers to the signal ratio; further: potency means the concentration at half of the fitted maximal effect)
# Procedure, shortened: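 ARE-bla HepG2 cells (beta-lactamase reporter under ARE control) were plated at 2,000 cells/well, preincubated 5 h at 37 C/5% CO2, then treated with DMSO-dissolved compounds for 16 h at 37 C; LiveBLAzer B/G FRET substrate added, fluorescence read after 2 h at room temperature.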
# [5] = qHTS assay for small molecule disruptors of the mitochondrial membrane potential - 1 hr assay (AID 651754; calls by dose curve; further: nearly all actives have a fitted effect of over 35% in size)
# Procedure, shortened: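 HepG2 cells, attached overnight at 37C, were exposed to compound or DMSO vehicle for 1 hr at 37C, 5% CO2, then stained with Mito-MPS dye for 30 min. Red aggregate versus green monomer fluorescence reports membrane potential.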
# [6] = qHTS assay for environmental chemicals that activate the Aryl hydrocarbon Receptor (AhR) signaling pathway (AID 651777); conditions: 1A2-DRE human hepatoma cells, luciferase, 24 h; activation: stronger effect = higher value; further: nearly all actives have a fitted effect of over 15% in size
# Procedure, shortened: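 Reporter gene assay: hepatoma cells with DRE/CYP1A2-luciferase, 24 hr compound incubation at 37 C, 5% CO2, luminescence after One-Glo (30 min, RT).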
# [7] = Cellular Toxicity (caspase-3) BJ (AID 658)
# Procedure, shortened: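 Luminescent aminoluciferin-substrate cleavage reports caspase 3/7 activity in normal human BJ fibroblasts after 16 hr compound exposure at 37 °C. Normalized to DMSO (basal) and 10 uM staurosporine (100%); AC50 from Hill fit of concentration-response.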
# [8] = biological target: Estrogen receptor (Homo sapiens) (UniProt P03372); assay: qHTS assay for small molecule antagonists of estrogen receptor alpha signaling (AID 588513; active means well fitted curve in the direction sought with a large enough effect in the signal ratio, with a control signal flat, not every such curve was filed as active; the % refers to the signal ratio)
# Estrogen receptor (Homo sapiens), sequence (P03372 whole entry, looked up): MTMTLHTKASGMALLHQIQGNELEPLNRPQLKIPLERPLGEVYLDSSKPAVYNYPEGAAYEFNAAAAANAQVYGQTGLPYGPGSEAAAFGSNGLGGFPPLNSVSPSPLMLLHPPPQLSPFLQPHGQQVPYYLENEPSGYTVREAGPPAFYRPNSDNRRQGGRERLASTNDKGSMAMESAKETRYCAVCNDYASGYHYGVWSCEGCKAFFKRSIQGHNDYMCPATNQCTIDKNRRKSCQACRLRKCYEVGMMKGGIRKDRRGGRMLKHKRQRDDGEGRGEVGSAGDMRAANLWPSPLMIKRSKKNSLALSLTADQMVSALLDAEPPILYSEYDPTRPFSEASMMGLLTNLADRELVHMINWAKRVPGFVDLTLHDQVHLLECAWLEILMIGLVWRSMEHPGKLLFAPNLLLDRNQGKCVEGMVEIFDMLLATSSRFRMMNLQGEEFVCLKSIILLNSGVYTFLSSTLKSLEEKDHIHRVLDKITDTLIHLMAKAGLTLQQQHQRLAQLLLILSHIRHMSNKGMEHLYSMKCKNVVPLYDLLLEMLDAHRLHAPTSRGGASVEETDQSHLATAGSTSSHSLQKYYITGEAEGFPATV
# Procedure, shortened: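 Fluorescence from CCF4 substrate after 2 h at room temperature gave reporter activity; cells had been exposed to compound and 0.5nM 17-beta-estradiol for 18 h at 37 C. Hill-equation fitting yielded IC50 and maximal response.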
# [9] = biological target: Estrogen receptor (Homo sapiens) (UniProt P03372); assay: qHTS assay for small molecule agonists of estrogen receptor alpha signaling (AID 588514; calls by dose curve; further: nearly all actives have a fitted effect of over 70% in size)
# Procedure, shortened: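 ER-alpha-UAS-bla GripTite HEK 293 cells in medium with 2% charcoal/dextran-treated FBS were treated with compound titrations at 37 C for 18 hrs; beta-lactamase reporter read by CCF4 fluorescence after 2 hrs at RT.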
# [10] = biological target: Glucocorticoid receptor (Homo sapiens) (UniProt P04150); assay: qHTS assay for small molecule agonists of glucocorticoid receptor signaling (AID 588532; active means well fitted curve in the direction sought with a large enough effect in the signal ratio, with a control signal flat; the % refers to the signal ratio); conditions: HeLa MMTV-bla, beta-lactamase ratio, agonist, 18 h; stronger effect = higher value; percent of dexamethasone control, DMSO zero
# Glucocorticoid receptor (Homo sapiens), sequence (P04150 whole entry, looked up): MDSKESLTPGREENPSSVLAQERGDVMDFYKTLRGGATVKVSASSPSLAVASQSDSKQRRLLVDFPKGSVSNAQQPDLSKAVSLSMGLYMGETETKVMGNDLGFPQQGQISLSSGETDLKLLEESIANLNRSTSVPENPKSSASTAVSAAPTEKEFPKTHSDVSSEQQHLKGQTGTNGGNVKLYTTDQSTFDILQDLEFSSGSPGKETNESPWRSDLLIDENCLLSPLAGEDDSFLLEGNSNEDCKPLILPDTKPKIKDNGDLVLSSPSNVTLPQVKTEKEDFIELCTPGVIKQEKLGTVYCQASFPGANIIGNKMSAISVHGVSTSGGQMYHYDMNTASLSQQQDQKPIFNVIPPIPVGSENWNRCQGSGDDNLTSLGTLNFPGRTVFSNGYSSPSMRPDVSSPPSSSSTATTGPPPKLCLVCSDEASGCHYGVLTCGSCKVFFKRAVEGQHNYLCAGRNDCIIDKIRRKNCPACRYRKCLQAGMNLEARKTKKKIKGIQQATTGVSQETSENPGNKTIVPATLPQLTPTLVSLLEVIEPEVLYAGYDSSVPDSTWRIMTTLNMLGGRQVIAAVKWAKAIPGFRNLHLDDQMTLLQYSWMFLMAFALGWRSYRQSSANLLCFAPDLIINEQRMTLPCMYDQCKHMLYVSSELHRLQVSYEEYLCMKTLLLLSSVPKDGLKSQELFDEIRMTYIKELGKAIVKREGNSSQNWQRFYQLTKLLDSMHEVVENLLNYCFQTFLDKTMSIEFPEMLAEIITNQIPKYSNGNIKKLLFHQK
# Procedure, shortened: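 Titration series, up to 92 uM, applied to GRE-bla HeLa cells for 18 h at 37 C. Detection by CCF4 FRET substrate after 2 h at RT.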
# [11] = biological target: Glucocorticoid receptor (Homo sapiens) (UniProt P04150); assay: qHTS assay for small molecule antagonists of glucocorticoid receptor signaling (AID 588533; active means well fitted inhibition curve with a large enough effect in the signal ratio, with a control signal flat, not every such curve was filed as active; the % refers to the signal ratio;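 further: cells stimulated with 2 nM dexamethasone as agonist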)
# Procedure, shortened: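 Antagonist-mode qHTS: compound titrations added to GRE-bla HeLa cells, then dexamethasone 2 nM final; 18 h, 37 C. CCF4 FRET fluorescence normalized to dexamethasone and DMSO; IC50 from Hill fit.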
# [12] = biological target: Peroxisome proliferator-activated receptor delta (Homo sapiens) (UniProt Q03181); assay: qHTS assay for small molecule agonists of peroxisome proliferator-activated receptor delta signaling (AID 588534; calls by dose curve)
# Peroxisome proliferator-activated receptor delta (Homo sapiens), sequence (Q03181 whole entry, looked up): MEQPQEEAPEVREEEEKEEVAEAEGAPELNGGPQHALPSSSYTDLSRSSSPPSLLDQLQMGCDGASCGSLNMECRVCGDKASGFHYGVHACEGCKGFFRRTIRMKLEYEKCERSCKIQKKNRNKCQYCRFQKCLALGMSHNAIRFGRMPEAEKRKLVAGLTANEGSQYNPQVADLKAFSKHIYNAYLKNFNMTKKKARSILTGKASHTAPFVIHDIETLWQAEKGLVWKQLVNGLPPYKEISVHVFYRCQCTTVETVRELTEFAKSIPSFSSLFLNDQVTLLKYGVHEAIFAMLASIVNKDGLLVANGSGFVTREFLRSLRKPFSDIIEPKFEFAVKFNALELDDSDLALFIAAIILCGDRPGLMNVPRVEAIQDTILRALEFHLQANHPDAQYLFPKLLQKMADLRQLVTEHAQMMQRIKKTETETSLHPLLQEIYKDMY
# Procedure, shortened: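 Cell-based beta-lactamase reporter assay run in agonist mode: cells seeded and incubated 5 hrs at 37 C, compounds added and incubated 18 hrs at 37 C. CCF4 dye fluorescence read after 2 hrs at RT; EC50 and efficacy from Hill fits.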
# [13] = qHTS assay for small molecule antagonists of peroxisome proliferator-activated receptor delta signaling (AID 588535; active means well fitted inhibition curve with a large enough effect in the signal ratio, with a control signal flat, not every such curve was filed as active; the % refers to the signal ratio;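 on max response: cells co-treated with a PPAR-delta agonist as stimulator during compound exposure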); conditions: HEK293T PPARd-UAS-bla, beta-lactamase FRET ratio, 18 h; 460 nm channel
# Procedure, shortened: (§1)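 GeneBLAzer PPAR-delta-UAS-bla HEK293T cells in medium with 2% charcoal/dextran FBS were preincubated 5 hrs at 37 C, then given compounds, incubated 18 hrs at 37 C, and read by CCF4 beta-lactamase fluorescence; IC50 from Hill fits.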
# [14] = biological target: Peroxisome proliferator-activated receptor delta (Homo sapiens) (UniProt Q03181); assay: as above
# Procedure, shortened: as §1
# [15] = biological target: Vitamin D3 receptor (Homo sapiens) (UniProt P11473); assay: qHTS assay for small molecule antagonists of vitamin D receptor signaling (AID 588541; calls by dose curve;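 further: receptor activated by calcitriol during compound treatment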)
# Vitamin D3 receptor (Homo sapiens), sequence (P11473 whole entry, looked up): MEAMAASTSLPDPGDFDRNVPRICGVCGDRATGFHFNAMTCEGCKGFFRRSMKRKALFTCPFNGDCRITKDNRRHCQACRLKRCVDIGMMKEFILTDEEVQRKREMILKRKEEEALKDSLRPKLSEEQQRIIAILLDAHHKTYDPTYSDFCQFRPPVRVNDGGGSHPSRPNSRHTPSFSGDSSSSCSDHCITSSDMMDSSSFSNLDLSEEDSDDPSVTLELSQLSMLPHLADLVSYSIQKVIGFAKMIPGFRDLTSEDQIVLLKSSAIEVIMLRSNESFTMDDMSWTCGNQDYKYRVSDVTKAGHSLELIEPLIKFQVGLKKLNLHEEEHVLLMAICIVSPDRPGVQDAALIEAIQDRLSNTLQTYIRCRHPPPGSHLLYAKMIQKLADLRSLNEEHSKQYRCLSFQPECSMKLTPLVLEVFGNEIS
# Procedure, shortened: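 VDR-UAS-bla HEK293T cells (2000/well, 2% charcoal-stripped FBS) were treated with titrated compounds plus 1-alpha,25-dihydroxyvitamin D3 (50 nM or 3 nM final) for 16 h at 37 C. CCF4 beta-lactamase fluorescence was read; Hill fits gave IC50.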
# [16] = qHTS assay for small molecule activators of the nuclear factor-kappa B (NF-kB) signaling pathway (AID 651749; active means well fitted activation curve with a large enough effect in the signal ratio; the % refers to the signal ratio); conditions: NF-kB-bla ME-180 cells, beta-lactamase FRET ratio, 16 h; stronger effect = higher value
# Procedure, shortened: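 ME-180 cells stably carrying a beta-lactamase reporter under an NF-kB response element were exposed to compound or DMSO vehicle for 16 hr at 37C, 5% CO2. Pathway activation was read by FRET, since reporter expression disrupts FRET.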
# [17] = qHTS assay for small molecule antagonists of the retinoid-related orphan receptor gamma (ROR-gamma) signaling pathway - cell viability counter screen (AID 720652; active means well fitted curve in the direction sought with a large enough effect in the repeat runs; an effect the other way counts as inactive or inconclusive;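 further: compound exposure lasted 16 hr before ATP read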)
# Procedure, shortened: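 Counter screen in CHO cells carrying TET-inducible ROR-gamma and an ROR response element-luciferase reporter; cells plated 5 hr, compound pinned, doxycycline added, then 16 hr at 37 C. Viability read as intracellular ATP by CellTiter-Glo luminescence.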
# [18] = biological target: Peroxisome proliferator-activated receptor gamma (Homo sapiens) (UniProt P37231); assay: qHTS assay for small molecule antagonists of peroxisome proliferator-activated receptor gamma signaling (AID 588537; active means well fitted inhibition curve with a large enough effect in the signal ratio, with a control signal flat, not every such curve was filed as active; the % refers to the signal ratio;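 further: reporter cells co-stimulated with 50 nM rosiglitazone agonist during compound treatment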)
# Peroxisome proliferator-activated receptor gamma (Homo sapiens), sequence (P37231 whole entry, looked up): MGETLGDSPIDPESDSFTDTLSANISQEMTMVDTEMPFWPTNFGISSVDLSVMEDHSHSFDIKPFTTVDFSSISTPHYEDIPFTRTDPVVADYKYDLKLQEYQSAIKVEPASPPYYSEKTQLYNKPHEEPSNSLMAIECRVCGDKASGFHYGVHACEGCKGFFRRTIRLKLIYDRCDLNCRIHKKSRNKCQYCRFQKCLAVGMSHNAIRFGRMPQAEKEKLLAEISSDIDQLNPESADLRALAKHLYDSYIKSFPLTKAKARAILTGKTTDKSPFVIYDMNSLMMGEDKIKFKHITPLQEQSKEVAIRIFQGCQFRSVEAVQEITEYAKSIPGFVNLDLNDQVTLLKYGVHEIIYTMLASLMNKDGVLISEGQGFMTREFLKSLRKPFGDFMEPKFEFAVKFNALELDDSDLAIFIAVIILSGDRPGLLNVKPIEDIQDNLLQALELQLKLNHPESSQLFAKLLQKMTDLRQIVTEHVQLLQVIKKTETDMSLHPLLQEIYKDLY
# Procedure, shortened: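 PPAR-gamma-UAS-bla HEK293 cells (3000/well, 1% charcoal/dextran-stripped FBS) were preincubated 6-6.5 h at 37 C, given titrated compounds, then stimulated with 50 nM rosiglitazone for 16 h. Beta-lactamase activity was read with CCF4 dye; IC50 came from Hill fits.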
# [19] = qHTS assay for small molecule activators of the p53 signaling pathway (AID 651743; active means well fitted activation curve with a large enough effect in the signal ratio, not every such curve was filed as active; the % refers to the signal ratio); conditions: HCT-116 p53RE-bla, beta-lactamase FRET ratio, 16 h; activation: stronger effect = higher value
# Procedure, shortened: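 p53RE-bla HCT-116 cells with a stably integrated beta-lactamase reporter under p53 response elements were plated, rested 5 hours at 37 C/5% CO2, then exposed to compounds in DMSO for 16 hours at 37 C. LiveBLAzer B/G FRET substrate was read after 2 hours at room temperature.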
# [20] = biological target: Nuclear receptor ROR-gamma (Homo sapiens) (UniProt P51449); assay: qHTS assay for small molecule antagonists of the retinoid-related orphan receptor gamma (ROR-gamma) signaling pathway (AID 651802); further: nearly all actives have a fitted effect of over 60% in size
# Nuclear receptor ROR-gamma (Homo sapiens), sequence (P51449 whole entry, looked up): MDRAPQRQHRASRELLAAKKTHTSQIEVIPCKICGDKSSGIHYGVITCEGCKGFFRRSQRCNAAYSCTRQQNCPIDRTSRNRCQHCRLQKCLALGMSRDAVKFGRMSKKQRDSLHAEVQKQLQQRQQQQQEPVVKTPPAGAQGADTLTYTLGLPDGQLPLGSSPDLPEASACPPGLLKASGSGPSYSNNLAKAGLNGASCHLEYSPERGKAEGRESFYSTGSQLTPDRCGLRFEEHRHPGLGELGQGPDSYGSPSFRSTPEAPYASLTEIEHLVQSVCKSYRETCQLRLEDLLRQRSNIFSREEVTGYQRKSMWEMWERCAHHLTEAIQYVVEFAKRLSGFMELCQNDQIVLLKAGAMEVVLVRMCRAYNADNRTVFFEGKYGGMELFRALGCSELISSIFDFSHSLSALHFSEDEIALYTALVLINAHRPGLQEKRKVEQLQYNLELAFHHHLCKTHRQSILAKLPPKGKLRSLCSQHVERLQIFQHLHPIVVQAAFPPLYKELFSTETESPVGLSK
# Procedure, shortened: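 CHO cells carrying TET-inducible ROR-gamma and an ROR response element–luciferase reporter were exposed to compound, then induced with doxycycline. After 16hr at 37C, luminescence was read; lower signal indicates antagonism.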
SMILES,Potency [1],Potency [2],Potency [3],Potency [4],Potency [5],activation [6],outcome [7],Potency [8],Potency [9],activation [10],outcome [11],outcome [12],max response [13] [%],outcome [14],outcome [15],activation [16],Potency [17],Potency [18],activation [19],Potency [20]
CC(=O)[O-].CC(=O)[O-].CC(=O)[O-].[Cr+3],inactive,inactive,inactive,inactive,inactive,-2.21% (inactive),–,–,–,–,–,–,–,–,–,–,–,–,–,–
CC(=O)CCC(C)=O,inactive,inactive,inactive,inactive,–,1.06% (inactive),inactive,inactive,inactive,-5.45% (inactive),inactive,inactive,-12.7,inactive,inactive,0.108% (inactive),inactive,–,–,–
Cc1ccccc1[N+](=O)[O-],inactive,inactive,inactive,–,–,-1.35% (inactive),inactive,inactive,inactive,-7.47% (inactive),inactive,inactive,-51,inactive,inactive,3.11% (inactive),inactive,inactive,1.69% (inactive),inactive
CC(C#N)CCC#N (configuration not stated),inactive,inactive,inactive,inactive,–,-0.458% (inactive),–,inactive,inactive,5.21% (inactive),inactive,inactive,27.1,inactive,inactive,0.705% (inactive),–,inactive,-0.507% (inactive),inactive
CCN(CC)CCO,inactive,inactive,inactive,inactive,–,3.62% (inactive),inactive,–,–,6.4% (inactive),inactive,inactive,24,inactive,–,-0.22% (inactive),inactive,inactive,0.771% (inactive),inactive
CCOC(=O)CC(SP(=O)(OC)OC)C(=O)OCC (configuration not stated),inactive,–,inactive,42.2 µM (active),inactive,1.9% (inactive) and 4.95% (inactive),inactive,–,–,2.95% (inactive),inactive,inactive,–,–,–,-1.06% (inactive) and 1.21% (inactive),inactive,inactive,-0.7% (inactive) and -2.82% (inactive),–
Cc1ccc(N)c(C)c1,inactive,inactive,inactive,–,inactive,-0.367% (inactive),–,–,–,-0.661% (inactive),inactive,–,14.7,inactive,–,–,inactive,inactive,–,–
